Source: PubChem BioAssay (National Center for Advancing Translational Sciences (NCATS))
GoLoco inh red – inhibitors of human Gai1-RGS12 GoLoco interaction (red fluorophore); AID 880; Gai1:RGS12 GoLoco peptide FP, rhodamine, 10 min; 230,000 compounds, 0.44% hits; Potency, µM (titrated, usually from 61.6 µM), without a hit: at the top dose activity, negative = inhibition, hits mostly inhibitors; active = well fitted inhibition curve with a large enough effect, not every such curve was filed as active; inactive = no such curve, though single readings can be large or run the other way; note: nearly all actives have a fitted effect of over 30% in size
Target sequence (P63096 whole entry, looked up): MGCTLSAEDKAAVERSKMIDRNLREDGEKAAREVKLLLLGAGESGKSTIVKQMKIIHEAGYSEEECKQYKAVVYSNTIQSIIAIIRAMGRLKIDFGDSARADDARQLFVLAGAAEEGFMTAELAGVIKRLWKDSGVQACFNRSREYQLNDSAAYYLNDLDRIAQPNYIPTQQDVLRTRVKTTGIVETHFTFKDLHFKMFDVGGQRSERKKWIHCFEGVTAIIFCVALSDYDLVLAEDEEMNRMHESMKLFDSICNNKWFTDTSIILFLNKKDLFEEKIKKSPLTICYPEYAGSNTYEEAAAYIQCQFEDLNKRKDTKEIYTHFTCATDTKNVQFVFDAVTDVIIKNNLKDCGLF
TRb SRC2 PPI – TRbeta-SRC2 interaction inhibition; Potency, µM (series often up to 106 µM), inactives show at the top dose activity change, negative = inhibition, actives largely listed as inhibitors; P10828; AID 1469; TRbeta-SRC2 peptide binding, fluorescence polarization; receptor liganded with 1 µM T3; 280,000 compounds, 0.065% hits;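 note: plate controls were bound peptide for no effect and peptide without receptor for full effect; nearly all actives have a fitted effect of over 50% in size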
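Polarization signal, normalized between peptide-alone and full complex controls, measured compound effects on T3-liganded human TRb LBD (0.6 uM) binding 20 nM Texas Red SRC2 peptide after 5 hr.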
Tau fibril FP – blocks human tau fibril formation measured by polarization; 280,000 compounds, 0.39% hits; P10636; K18 P301L tau heparin fibrillization, Alexa594 FP, 6 h; AID 1468; Potency, µM (doses to about 57.7 µM), inactives show top-dose activity, negative = inhibition, actives largely listed as inhibitors; note: nearly all actives have a fitted effect of over 55% in size
Target sequence (P10636 561-689 P618L limits assumed): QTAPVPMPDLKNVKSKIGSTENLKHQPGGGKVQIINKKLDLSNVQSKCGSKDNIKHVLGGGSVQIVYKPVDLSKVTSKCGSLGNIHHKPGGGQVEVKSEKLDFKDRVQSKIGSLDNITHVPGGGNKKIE
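Quantitative HTS format: compounds meet 15 uM recombinant K18 P301L tau and Alexa 594-tau tracer in 100 mM sodium acetate pH 7; 20 uM heparin triggers fibrillization at 37 C over 6 hr; FP gives the signal.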
TexasRed fluor – Texas Red fluorescence interference in TRb-SRC2 counter-screen. TRb/SRC2 Texas Red total fluorescence interference. Potency, µM (series often up to 106 µM), for inactives: at the highest dose fluorescence change, negative = quenching. 280,000 compounds, 0.29% hits. AID 1479; active = well fitted curve in either direction with a large enough effect; inconclusive = small, poorly fitted or top-dose-only effect
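Human TRβ ligand-binding domain (0.6 uM) and Texas Red SRC2 peptide (20 nM) in Tris buffer with 1 uM T3 and 5% DMSO were incubated with pinned compound for 5 hr at ambient temperature. Total fluorescence was computed as S + 2P (555/632 nm).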
Tau fluor counter – counter-screen for tau fibril formation inhibitors; Potency, µM (doses to about 57.7 µM), without a hit: top-dose activity change, negative = decrease; tau K18 P301L Alexa594 fluorescence, heparin fibrillization; AID 1463; 280,000 compounds, 0.93% hits; note: nearly all actives have a fitted effect of over 55% in size
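Human K18 P301L tau (15 uM unlabeled plus 0.24 uM Alexa 594-labeled, final) in 100 mM sodium acetate pH 7 was mixed with compound and 20 uM heparin and incubated 6 hr at 37 C.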
Tau ThT inhib – tau fibrillization inhibition (ThT binding); recombinant tau K18 P301L (four-repeat tau fragment), heparin-induced fibrillization, ThT fluorescence; Potency, µM (doses to about 57.4 µM), without a hit: top-dose activity, negative = inhibition, actives largely listed as inhibitors; 270,000 compounds, 2.1% hits; AID 1460; note: nearly all actives have a fitted effect of over 55% in size
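In this qHTS, human K18 P301L tau is incubated with compound and heparin for 6 hr at 37 C, and Thioflavin T fluorescence then reports fibril load.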
An asterisk follows results filed as active; u = inconclusive; x = no result shown; ! = not active in a repeat; [ ] = remark or other dose. Sampled rows, rich in hits. Any-hit rate of the full collection: about 3.2%. Unless noted, calls come from the whole dose curve; as a rule, active = well fitted curve in the direction sought with a large enough effect; inconclusive = small, poorly fitted or top-dose-only effect, or another doubt; inactive = no such curve, though single readings can be large; an effect the other way counts as inactive or inconclusive. Unless noted, % is set by controls: 0 for no effect and ±100 for the full control effect; potency is the fitted concentration of half-maximal effect.

SMILES	GoLoco inh red	TRb SRC2 PPI	Tau fibril FP	TexasRed fluor	Tau fluor counter	Tau ThT inhib
O=C(c1ccccc1)N1CCN(c2ccc([N+](=O)[O-])c(NCc3cccnc3)c2)CC1	7%	4%	4%	2%	-8%	16µM*
Cc1cc(C)c2nc3sc(C(=O)N4CCOCC4)c(N)c3cc2c1	-9%	5%	10%	-6%	u	u
COc1ccc(N/N=C(/N=Nc2nc(C)cc(=O)[nH]2)c2ccccc2)cc1	-3%	-7%	3%	2%	u	4.5µM*
CCN(c1ccccc1)S(=O)(=O)c1ccc2[nH]cc(C(=O)NC3CCCCC3)c(=O)c2c1	x	-9%	3.5µM*	-4%	u	u
O=C(O)c1ccccc1/C=N/Nc1ccc(S(=O)(=O)N2CCOCC2)cc1[N+](=O)[O-]	0%	4%	-5%	-1%	-17%	u
C=CC(=O)OCC[N+](C)(C)C	x	2%[201 µM]	x	-2%[201 µM]	x	x
Oc1ccc(N=Nc2c(O)ccc3ccccc23)cc1	181%	10%	u	-1%	11µM*[quencher]	2.5µM*
Cc1cc2ncn(/N=C/c3ccc([N+](=O)[O-])s3)c2cc1C	14%	-18%	17%	1%	u	u
C=C1CCN(C(Cc2ccccc2)C(=O)Nc2ccc(OC)cc2)S(=O)(=O)c2ccccc21 (stereo unspecified)	x	0%	x	-1%	x	x
CCOc1ccc(C2c3[nH]c4ccccc4c3CCN2C(=O)CSc2ccccc2)cc1 (stereo unspecified)	x	-16%	4%	2.8µM*[quencher]	-6%	3%
CC1=CC(C)(C)Nc2ccc(OC(=O)CCN3C(=O)c4ccccc4C3=O)cc21	-4%	-4%	u	5%	u	u
CCOc1cccc(=O)c2c(C)n(CC(=O)c3ccccc3)c(C)c12	131%	-1%	-3%	2%	-11%	u
COc1cc(NS(=O)(=O)c2ccc(Nc3nc(-c4cccc([N+](=O)[O-])c4)cs3)cc2)nc(OC)n1	6%	3%	u	-8%	u	18µM*
COc1ccc(-c2cn[nH]c2-c2ccc(OCc3ccccc3)cc2O)cc1	5%	0%	u	-5%	6.3µM*[quencher]	-14%
COc1cc([C@@H]2c3cc4c(cc3[C@@H](O[C@@H]3O[C@H]5CO[C@@H](C)O[C@@H]5[C@@H](O)[C@H]3O)[C@@H]3COC(=O)[C@@H]23)OCO4)cc(OC)c1O	28µM*	-4%	2%	-1%	6%	4%
COc1ccc2[nH]c(C)c(CCNC(=S)Nc3cc(C)cc(C)c3)c2c1	1%	-7%	7%	0%	u	-4%
Cc1[nH]n(-c2ccccc2)c(=O)c1N=Nc1ccc2c(c1)OCCO2	8%	0%	-18%	-1%	u	3.5µM*
CCN(CCCNC(=O)c1cc2cc3cc(OC)ccc3nc2s1)c1cccc(C)c1	x	-1%	9%	-1%	4µM*[quencher]	u
O=C(O)c1cc2cc(Cc3cccnc3)ccc2o1	28µM*!	5%	-1%	1%	-1%	0%
O=c1c(-c2ccc(O)cc2)coc2cc(O)cc(O)c12	-4%	1%	-5%	-5%	u	u
CC(C)C1Nc2ccc(C(=O)O)cc2C2C=CCC21 (stereo unspecified)	4%	0%	8%	-1%	10%	9%
CO[Si](CCCNCCN)(OC)OC	x	-2%[201 µM]	x	0%[201 µM]	x	x
CCN1C(=O)/C(=C\C=C2/C=CC=CN2CC)SC1=S	338%	12%	u	6%	-22%	14µM*
CN1/C(=C/C(=O)C2CC2)C(C)(C)c2ccccc21	76%	-3%	6%	-2%	6%	-6%
COc1ccc2c(c1)O[C@@H](c1ccc3c(c1)OCO3)[C@H](OC(=O)NCCOc1ccccc1)C2=O	-11%	-9%	1%	-1%	-4%	-2%
